Compound activity: PubChem BioAssay, National Center for Advancing Translational Sciences (NCATS)
RORgamma inh: inhibitors of mouse ROR gamma transcriptional activity. Drosophila S2 Gal4-RORgamma UAS-luciferase reporter, 20 h. AID 2551. Potency, µM (doses to about 53.6 µM), actives largely listed as inhibitors. 5.4% of 310,000 active. P51450; further: nearly all actives have a fitted effect of over 60% in size
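ROR gamma transcriptional activity was tracked as Gal4-UAS luciferase output in stably transfected Drosophila Schneider cells, with compound added 1 hr before 700 uM copper sulfate induction and a 20 hr ambient-temperature incubation.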
DT40 TDP1 no CPT: qHTS for Inhibitors of human tyrosyl-DNA phosphodiesterase 1 (TDP1): qHTS in cells in absence of CPT; DT40 Tdp1-/- hTDP1 cells, no CPT, ATP luminescence, 48 h; Potency, µM (titrated, usually from 46.2 µM), most hits filed as inhibitors; AID 686978, 2013; 15% of 420,000 active; further: nearly all actives have a fitted effect of over 55% in size
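Seeded 400 DT40-hTDP1 cells/well (vehicle DMSO, no 20 nM CPT); pinned compounds; ≥48 hr at 37 °C; CellTiter-Glo luminescence as viability measure.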
ALOX12 inh: blocks human arachidonate 12S-lipoxygenase | purified 12hLO, xylenol orange hydroperoxide absorbance | Potency, µM (doses to about 108 µM), most hits filed as inhibitors | 1.1% of 580,000 active
Target sequence (P18054 whole entry, looked up): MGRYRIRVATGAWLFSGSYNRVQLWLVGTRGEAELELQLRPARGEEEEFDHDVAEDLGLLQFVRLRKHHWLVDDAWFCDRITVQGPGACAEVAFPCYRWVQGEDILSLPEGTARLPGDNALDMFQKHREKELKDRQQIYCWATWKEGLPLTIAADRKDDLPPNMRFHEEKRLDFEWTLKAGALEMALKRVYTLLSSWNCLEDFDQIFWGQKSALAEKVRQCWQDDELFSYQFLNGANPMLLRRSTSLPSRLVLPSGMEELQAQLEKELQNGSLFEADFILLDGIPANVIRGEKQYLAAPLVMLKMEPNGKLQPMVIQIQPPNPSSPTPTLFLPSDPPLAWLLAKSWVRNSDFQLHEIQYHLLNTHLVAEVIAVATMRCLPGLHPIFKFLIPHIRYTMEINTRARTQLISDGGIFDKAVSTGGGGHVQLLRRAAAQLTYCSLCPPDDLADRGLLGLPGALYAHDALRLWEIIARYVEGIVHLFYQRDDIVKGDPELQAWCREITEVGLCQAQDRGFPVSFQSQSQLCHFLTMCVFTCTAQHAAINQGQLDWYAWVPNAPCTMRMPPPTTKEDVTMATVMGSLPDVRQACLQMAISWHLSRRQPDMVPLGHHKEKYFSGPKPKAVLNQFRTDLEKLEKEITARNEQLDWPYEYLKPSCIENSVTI
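Hydroperoxide product was detected by ferrous iron/xylenol orange as the 573 to 405 nm absorbance ratio. Arachidonic acid at 40 uM (final) was turned over for 30 min at room temperature by 150 nM human 12hLO, pH 7.0 Hepes buffer, after 15 min compound preincubation.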
TDP1 cell CPT: growth inhibition of DT40 Tdp1-/-;hTDP1 cells with camptothecin (screen for TDP1 inhibitors) | chicken DT40 Tdp1-/-;hTDP1 cells + 20 nM CPT, ATP luminescence, 48 h | Potency, µM (doses to about 46.2 µM), most hits filed as inhibitors | 12% of 420,000 active | AID 686979; further: nearly all actives have a fitted effect of over 55% in size
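Chicken DT40 Tdp1-/- cells stably complemented with human TDP1 were seeded at 400 cells/well in medium containing 20 nM camptothecin, exposed to pin-transferred compounds, and grown at 37 °C for at least 48 hr. Viability was read as ATP luminescence.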
ELG1 DNA repair: ELG1-dependent DNA repair inhibition; HEK293T ELG1-luciferase reporter, luminescence, 16 h; DNA damage induced by 5-fluorouridine; Potency, µM (series often up to 46.1 µM), usual class: inhibitors; 2.3% of 330,000 active; AID 504467; further: nearly all actives have a fitted effect of over 55% in size
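Reporter activity after DNA damage by 5-fluorouridine is monitored. Compound-treated cells incubate 16 hr at 37 °C, then ONE-Glo is added for 30 min before luminescence reading.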
Gal4-VP16 FLuc: inhibits Gal4-VP16 luciferase reporter, ROR gamma counter-screen | Potency, µM (doses to about 53.6 µM), most hits filed as inhibitors | 3.5% of 310,000 active | Drosophila S2 Gal4-VP16 UAS-luciferase, luminescence, 20 h;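 further: Gal4-VP16 expression switched on by copper sulfate through the metallothionein promoter; nearly all actives have a fitted effect of over 50% in size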
Numbers stand for hits; 0 = inactive; ? = inconclusive; - = not tested or not shown. Most compounds without a hit are left out; they make up all but 15% or so of the library. The call rests on the fitted dose curve; in most records, active means well fitted curve in the direction sought with a large enough effect; inconclusive means small, poorly fitted or top-dose-only effect, or another doubt; inactive means no such curve, though single readings can be large; an effect the other way counts as inactive or inconclusive.

SMILES | RORgamma inh | DT40 TDP1 no CPT | ALOX12 inh | TDP1 cell CPT | ELG1 DNA repair | Gal4-VP16 FLuc
O=C(Nc1cccnc1Oc1ccccc1)c1cc(F)ccc1Br | - | - | 0 | - | - | -
COC(=O)c1ccc2c(=O)n(CCCCCC(=O)N3CCN(c4ccc(Cl)cc4)CC3)c(=O)[nH]c2c1 | - | ? | 0 | ? | - | -
COc1cc(OC)cc(C(=O)Nc2ccc3nc(N4CCC(C)CC4)cc(C)c3c2)c1 | - | 4.6µM | 0 | 9.2µM | - | -
COc1ccc(Br)c(C(=O)Nc2cccc(S(=O)(=O)N3CCOCC3)c2)c1 | - | ? | 0 | 0 | 0 | -
CCC[C@@H]1CCCO[C@@](C(=O)NCc2ccc(S(C)(=O)=O)cc2)(C(F)(F)F)C1 | ? | ? | 0 | 29µM | - | 0
Cc1ccc(-c2nc3cc(NC(=O)CC(C)C)ccc3o2)cc1Cl | - | - | 0 | - | - | -
Cc1onc(-c2ccccc2Cl)c1C(=O)N1CCCCCC1 | 0 | 0 | 0 | 0 | 0 | 0
CNc1snc(C)c1C(=O)OCC(=O)Nc1ccc(C)cc1F | - | 10.3µM | 0 | ? | 13µM | -
Cc1ccc(-n2nnnc2SCC(=O)c2ccc3c(c2)NC(=O)CO3)c(C)c1 | ? | ? | ? | ? | 0 | 0
COCCOc1ccc2c(n1)CCN(C(=O)c1cccc(C)c1)C2 | - | - | 0 | - | - | -
Cc1c(NC(=O)C(C)OC(=O)c2ccc([N+](=O)[O-])s2)c(=O)n(-c2ccccc2)n1C (stereo not given) | 0 | 16.4µM | 0 | 23.1µM | 0 | 0
Nc1nc(NC(=O)c2ccc(Cl)cc2)nn1-c1ccccc1 | ? | 0 | 0 | 0 | 0 | ?
Cc1ccc(OCCNC(=O)CCC(=O)N2CCOCC2)cc1 | - | 0 | 0 | 0 | 0 | -
CCOc1cc(S(=O)(=O)NC2CCCCCC2)ccc1F | 0 | ? | 0 | 20.6µM | ? | 0
O=C(CN(C(=O)c1ccc(Cl)cc1)C1CCCCC1)Nc1ccc(Cl)c([N+](=O)[O-])c1 | ? | 15µM | 0 | 16µM | ? | 0
CN(C)c1ncc2nc(-c3cccs3)c(=O)n(Cc3cccs3)c2n1 | 0 | 0 | 0 | 0 | - | 0
Cc1ccc(NC(=O)O/N=C/c2c(C)nn(C(C)(C)C)c2C)cc1Cl | 0.28µM | 0 | ? | 0 | ? | 0.28µM
Cc1cccc(N2CCN(C(=O)C3CCN(C(=O)c4cc5sccc5n4C)CC3)CC2C)c1 (stereo not given) | - | 5.17µM | 0 | 13µM | - | -
Cc1ccc(NC(=O)CSC2=NN3CCCC(=O)N=C3S2)cc1Cl | 0 | 21µM | 0 | ? | 0 | 0
CC(C)NC(=O)CSc1nc(-c2ccccc2)[nH]c1S(=O)(=O)c1ccccc1 | - | - | 0 | - | - | -
COc1cccc(CNC(=O)Cn2ccc3cc(S(=O)(=O)N4CCC(C)CC4)ccc32)c1 | 0 | ? | 0 | ? | 0 | 0
c1ccc(Cn2c(CN3CCCC3)nc3ccccc32)cc1 | 14µM | 16µM | 0 | ? | 0 | ?
CC(=O)c1cccc(NC(=S)NC(=O)c2ccccc2C)c1 | 0 | 0 | 0 | 0 | 0 | 0
Cc1nc2cc(-c3cccc(F)c3)nn2c(N2CCN(C(=O)c3ccco3)CC2)c1C | 0 | 15µM | 0 | 15µM | 16µM | 0
O=C(O)c1ccccc1-c1nc2ccccc2c(=O)n1O | 0 | 0 | 0 | 0 | 0 | 0
SMILES | RORgamma inh | DT40 TDP1 no CPT | ALOX12 inh | TDP1 cell CPT | ELG1 DNA repair | Gal4-VP16 FLuc
Cc1cc(C(=O)Cn2cnc3c2c(=O)n(C)c(=O)n3C)c(C)n1CC1CCCO1 (stereo not given) | - | - | 0 | - | - | -
C=C(C)Cn1c(NCc2ccccc2)nc2c1c(=O)n(C)c(=O)n2C | - | - | 0 | - | - | -
COc1cc2[nH]c(=O)c(C(=O)NCc3ccccc3Cl)c(O)c2cc1OC | 0 | 18.4µM | 0 | 14.6µM | 0 | 0
C[C@H]1[C@@H]2[C@@H](O)C([C@H](C)C(=O)N3CCCC3)CC[C@@]2(C)CC[C@@H]1NC(=O)c1ccccc1 (stereo not given in full) | - | - | 0 | - | - | -
O=S(=O)(Cc1ccccc1)C(CCCc1ccccc1)S(=O)(=O)Cc1ccccc1 | - | 21µM | 0 | 23µM | - | -
Cc1ccc(CN2CCC(CNC(=O)Nc3cn(CC(C)C)c(=O)c4ccccc34)C2)cc1 (stereo not given) | - | - | 44.7µM | - | - | -
CN(C)c1ccc(C(=O)N2CCC[C@H]2c2nc(-c3ccccc3)no2)cc1 | - | - | 0 | - | - | -
CC1CCCCN1c1ncnc2ccccc12 (stereo not given) | ? | 10.3µM | 0 | 23.1µM | ? | ?
COCCNC(=O)CS(=O)Cc1nc(-c2ccc(Cl)cc2)oc1C (stereo not given) | 0 | 0 | ? | 0 | 0 | 0
COc1ccc(C(c2nnnn2Cc2ccc(F)cc2)N2CCN(c3ccc(OC)cc3)CC2)cc1 (stereo not given) | 0 | 14.6µM | 0 | 23.1µM | 0 | 0
